From PubChem BioAssay (EPA / NIEHS)
Several values for one entry are separate records, joined by “and”; a condition that tells them apart may be missing. Equal values may be shown once. Records with an inconclusive call do not appear. Some compounds were tested as several samples or in several runs, with calls that do not always agree. Activity calls are given as the source filed them. The calls were made as follows, unless noted: active = hit-call score of the fitted dose curve at least 0.9, where 1 is the maximum; inactive = score below 0.9.

Key:
[1] = read-out: Interleukin-1 alpha (IL1a), IL1A (gene 3552); test: BSK_LPS_IL1a: BioMAP Diversity Plus: LPS Assay for Interleukin-1 alpha (IL1a) Biomarker Activity (AID 2283080); details: primary human HUVEC with PBMC; actives raise or lower the signal
Outline: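 ELISA read-out of IL-1 alpha from a human primary vascular co-culture (endothelium plus PBMC) under LPS, sampled 24 hours post-dosing. Activity was fitted in both directions relative to DMSO controls.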

[2] = BSK_LPS_PGE2: BioMAP Diversity Plus: LPS Assay for Prostaglandin E2 (PGE2) Biomarker Activity (AID 2283082); details: primary human HUVEC with PBMC; actives raise or lower the signal;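 as to AC50: secreted prostaglandin E2 measured by ELISA in LPS-stimulated co-culture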
Outline: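 PGE2 release measured by ELISA in an LPS-activated co-culture of human umbilical vein endothelial cells and peripheral blood mononuclear cells, read at 24 h post-dosing. DMSO served as baseline for bidirectional curve fitting.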

[3] = read-out: Macrophage colony-stimulating factor (MCSF), CSF1 (gene 1435); test: BSK_LPS_MCSF: BioMAP Diversity Plus: LPS Assay for Macrophage colony-stimulating factor (MCSF) Biomarker Activity (AID 2283083); details: primary human HUVEC with PBMC; actives raise or lower the signal
Outline: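 ELISA readout of M-CSF after 24 h compound exposure in a human endothelial/PBMC co-culture. Activity, in either direction, is fitted relative to DMSO vehicle.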

[4] = read-out: Tissue Factor, F3 (gene 2152); test: BSK_LPS_TissueFactor: BioMAP Diversity Plus: LPS Assay for Tissue Factor Biomarker Activity (AID 2283084); details: primary human HUVEC with PBMC; actives raise or lower the signal
Outline: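 ELISA signal for cell-surface Tissue Factor (CD142) was read 24 h after compound dosing of an LPS-stimulated human endothelial–PBMC primary co-culture. Gain or loss of signal was scored relative to DMSO.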

[5] = read-out: Tumor necrosis factor (Homo sapiens) (UniProt P01375); test: BSK_LPS_TNFa: BioMAP Diversity Plus: LPS Assay for Tumour Necrosis Factor alpha (TNFa) Biomarker Activity (AID 2283085); details: primary human HUVEC with PBMC; actives raise or lower the signal;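 as to AC50: TNFa protein level quantified by ELISA in the co-culture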
Outline: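 TNFa was quantified by ELISA in LPS-activated co-cultures of human endothelial cells and PBMC, 24 h post-dosing. Both increases and decreases versus DMSO were fitted.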

[6] = read-out: Vascular cell adhesion molecule 1 (VCAM1), VCAM1 (gene 7412); test: BSK_LPS_VCAM1: BioMAP Diversity Plus: LPS Assay for Vascular cell adhesion molecule 1 (VCAM1) Biomarker Activity (AID 2283086); details: primary human HUVEC with PBMC; actives raise or lower the signal
Outline: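 VCAM-1 quantified by ELISA in an LPS-activated co-culture of human endothelial cells and peripheral blood mononuclear cells, read 24 h post-treatment. Fitted in both directions versus DMSO; parallel SRB staining flags overt cytotoxicity.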

CD38, CD38 (gene 952) = test: BSK_SAg_CD38: BioMAP Diversity Plus: SAg Assay for CD38 Biomarker Activity (AID 2283087); details: primary human HUVEC with PBMC; actives raise or lower the signal
Outline: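 CD38 quantified by ELISA (fluorescence) in a superantigen-activated endothelial cell–PBMC co-culture at 24 h post-dose. Activity fitted in both directions relative to DMSO; parallel SRB and Alamar Blue cytotoxicity read-outs.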

CD40, CD40 (gene 958) = test: BSK_SAg_CD40: BioMAP Diversity Plus: SAg Assay for CD40 Biomarker Activity (AID 2283088); details: primary human HUVEC with PBMC; actives raise or lower the signal
Outline: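 Compounds were dosed onto a human primary endothelial–PBMC co-culture, and after 24 h CD40 was quantified by ELISA using a fluorescence signal. Activity in either direction was fitted relative to DMSO.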

[7] = read-out: Monocyte Chemoattractant Protein-1 (MCP1), CCL2 (gene 6347); test: BSK_SAg_MCP1: BioMAP Diversity Plus: SAg Assay for Monocyte Chemoattractant Protein-1 (MCP1) Biomarker Activity (AID 2283090); details: primary human HUVEC with PBMC; actives raise or lower the signal
Outline: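 Values derive from bidirectional fitting of ELISA-measured MCP1 against DMSO controls. Readings were taken 24 h after dosing human vascular endothelial cells co-cultured with peripheral blood mononuclear cells under superantigen stimulation.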

[8] = read-out: E-selectin (Homo sapiens) (UniProt P16581); test: BSK_SAg_Eselectin: BioMAP Diversity Plus: SAg Assay for Eselectin Biomarker Activity (AID 2283091); details: primary human HUVEC with PBMC; actives raise or lower the signal
Outline: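 Co-culture: HUVEC + PBMC. Dose compound; 24 h. ELISA for E-selectin. Bidirectional fit vs DMSO.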

[9] = read-out: Monokine induced gamma interferon (MIG), CXCL9 (gene 4283); test: BSK_SAg_MIG: BioMAP Diversity Plus: SAg Assay for Monokine induced gamma interferon (MIG) Biomarker Activity (AID 2283092); details: primary human HUVEC with PBMC; actives raise or lower the signal
Outline: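 ELISA readout of MIG/CXCL9; primary human umbilical vein endothelial cells co-cultured with peripheral blood mononuclear cells; 24 h post-dose; gain/loss fit vs DMSO baseline.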

[10] = BSK_SAg_PBMCCytotoxicity: PBMC Cytotoxicity Assessment in the BioMAP Diversity Plus: SAg Assay (AID 2283093); details: primary human HUVEC with PBMC;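 also: PBMC viability measured as Alamar Blue reduction fluorescence at 546/580 nm; fitted both ways against DMSO so a hit may be loss or gain of signal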;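 as to AC50: PBMC superantigen activated with SEB plus TSST-1 one hour after compound addition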
Outline: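 Alamar Blue reduction (6 h, 546/580 nm) reports PBMC cytotoxicity after 90 h superantigen activation (SEB, TSST-1; 20 ng/mL final each) with 1 h compound pre-treatment. Gain or loss of signal fitted versus DMSO.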

[11] = read-out: Interleukin-8 (IL8), CXCL8 (gene 3576); test: BSK_SAg_IL8: BioMAP Diversity Plus: SAg Assay for Interleukin-8 (IL8) Biomarker Activity (AID 2283094); details: primary human HUVEC with PBMC; actives raise or lower the signal
Outline: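 ELISA readout of IL-8 from a superantigen-activated endothelial/PBMC primary human co-culture, taken 24 h post-dosing and fitted in both directions against DMSO; parallel SRB total-protein staining flags overt cytotoxicity.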

[12] = BSK_SAg_Proliferation: Cell Proliferation Assessment in the BioMAP Diversity Plus: SAg Assay (AID 2283095); details: primary human HUVEC with PBMC;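 also: relative cell number as total protein by SRB absorbance in sub-confluent culture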
Outline: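 Relative cell number in the endothelial cell/PBMC co-culture was quantified at 96 h by SRB staining (0.1% SRB, 10% TCA fixation, read at 560 nm). Curves were fitted in both directions relative to DMSO baseline.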

[13] = BSK_SAg_SRB: Viability Assessment in the BioMAP Diversity Plus: SAg Assay (AID 2283096); details: primary human HUVEC with PBMC;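 also: cells read one day after compound addition; hits may be either gain or loss of signal compared with DMSO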
Outline: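 This overt-cytotoxicity endpoint quantifies protein in human endothelial/PBMC co-cultures at 24 h using SRB absorbance (560 nm) after trichloroacetic acid fixation. Values reflect signal change from the DMSO negative control, fitted bidirectionally.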

CD69, CD69 (gene 969) = test: BSK_SAg_CD69: BioMAP Diversity Plus: SAg Assay for CD69 Biomarker Activity (AID 2283089); details: primary human HUVEC with PBMC; actives raise or lower the signal
Outline: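 ELISA, fluorescence read-out: CD69 on human umbilical vein endothelial cell + PBMC co-culture, 24 h post-dosing. Gain or loss of signal fitted bidirectionally against DMSO baseline.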

[14] = read-out: Monocyte Chemoattractant Protein-1 (MCP1), CCL2 (gene 6347); test: BSK_LPS_MCP1: BioMAP Diversity Plus: LPS Assay for Monocyte Chemoattractant Protein-1 (MCP1) Biomarker Activity (AID 2283081); details: primary human HUVEC with PBMC; actives raise or lower the signal
Outline: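 Human endothelial–PBMC co-cultures were dosed with chemical, then LPS-driven MCP-1 levels were quantified by ELISA at 24 h. Activity in either direction was fitted versus DMSO negative control.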

[15] = target: human CYP19A1, CYP19A1 (gene 1588) (UniProt P11511); test: NVS_ADME_hCYP19A1: NovaScreen (NVS) CYP450-related Enzyme Activity (ADME) Assay for human CYP19A1 (AID 2283098; active = hit-call score of the fitted dose curve at least 0.9, where 1 is the maximum;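 also: potency for inhibitors seen as loss of fluorescent enzyme signal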)
Sequence of human CYP19A1, CYP19A1 (gene 1588) (P11511 whole entry, looked up): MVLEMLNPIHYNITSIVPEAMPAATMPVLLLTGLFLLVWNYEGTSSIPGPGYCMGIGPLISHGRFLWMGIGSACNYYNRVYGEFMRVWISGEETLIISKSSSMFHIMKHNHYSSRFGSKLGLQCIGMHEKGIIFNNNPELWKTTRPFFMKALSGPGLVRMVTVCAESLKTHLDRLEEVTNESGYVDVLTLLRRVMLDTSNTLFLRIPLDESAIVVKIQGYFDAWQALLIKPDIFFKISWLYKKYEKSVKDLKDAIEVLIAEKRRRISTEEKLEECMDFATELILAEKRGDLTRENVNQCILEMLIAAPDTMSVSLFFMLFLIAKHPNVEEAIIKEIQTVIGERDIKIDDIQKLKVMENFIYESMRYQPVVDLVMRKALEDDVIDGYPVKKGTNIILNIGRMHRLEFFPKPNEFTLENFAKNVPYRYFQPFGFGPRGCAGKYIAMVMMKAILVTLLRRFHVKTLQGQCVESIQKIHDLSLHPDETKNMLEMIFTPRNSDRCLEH
Outline: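 Compounds were first screened at 10 uM in duplicate against purified enzyme, with a fluorogenic substrate and fluorescence intensity detection after 0.5 h. Inhibition appears as reduced signal against acetonitrile control.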

Measured: AC50

Sequence of E-selectin (Homo sapiens) (P16581 whole entry, looked up): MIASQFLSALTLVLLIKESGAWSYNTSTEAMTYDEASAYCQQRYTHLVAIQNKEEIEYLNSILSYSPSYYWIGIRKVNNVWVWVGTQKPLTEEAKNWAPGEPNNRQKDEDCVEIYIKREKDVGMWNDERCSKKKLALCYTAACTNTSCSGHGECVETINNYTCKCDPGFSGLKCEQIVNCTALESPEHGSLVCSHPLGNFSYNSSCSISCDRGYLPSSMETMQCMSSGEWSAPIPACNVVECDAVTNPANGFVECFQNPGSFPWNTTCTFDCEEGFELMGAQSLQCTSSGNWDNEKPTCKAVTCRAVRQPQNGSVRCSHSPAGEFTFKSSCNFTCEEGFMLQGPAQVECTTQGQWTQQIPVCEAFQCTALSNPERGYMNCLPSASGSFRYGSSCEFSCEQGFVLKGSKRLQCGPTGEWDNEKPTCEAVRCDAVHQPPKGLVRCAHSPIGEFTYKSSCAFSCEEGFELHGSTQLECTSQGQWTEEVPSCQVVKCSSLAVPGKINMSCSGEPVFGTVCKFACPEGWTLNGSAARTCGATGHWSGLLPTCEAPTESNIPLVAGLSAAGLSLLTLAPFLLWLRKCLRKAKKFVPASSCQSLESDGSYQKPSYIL
Sequence of Tumor necrosis factor (Homo sapiens) (P01375 whole entry, looked up): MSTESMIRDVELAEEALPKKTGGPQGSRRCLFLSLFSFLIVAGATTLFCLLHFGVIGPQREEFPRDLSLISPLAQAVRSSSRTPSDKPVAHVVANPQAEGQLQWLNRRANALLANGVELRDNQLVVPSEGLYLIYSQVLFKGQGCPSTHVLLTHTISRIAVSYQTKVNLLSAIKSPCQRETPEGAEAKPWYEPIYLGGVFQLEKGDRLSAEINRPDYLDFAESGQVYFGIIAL

O=C(O)C(F)(F)C(F)(F)C(F)(F)C(F)(F)C(F)(F)C(F)(F)C(F)F
not listed: CD69, CD69 (gene 969) | [14] | [15]
inactive: all other assays above

NCC(F)(F)C(F)(F)C(F)(F)C(F)(F)C(F)(F)C(F)(F)F
not listed: CD69, CD69 (gene 969) | [14] | [15]
inactive: all other assays above

O=C(F)C1(F)C(F)(F)C(F)(F)C(F)(F)C(F)(F)C1(F)F
not listed: CD69, CD69 (gene 969) | [14] | [15]
inactive: all other assays above

OCC(F)(F)C(F)(F)C(F)(F)C(F)(F)C(F)(F)C(F)(F)C(F)(F)C(F)(F)CO
active: [5] 399 nM | [10] 43.8 µM and 50.7 µM | [12] 45.5 µM
inactive: [1] | [2] | [3] | [4] | [5] | [6] | CD38, CD38 (gene 952) | CD40, CD40 (gene 958) | [7] | [8] | [9] | [11] | [12] | [13]

NS(=O)(=O)C(F)(F)C(F)(F)C(F)(F)C(F)(F)C(F)(F)C(F)(F)F
inactive: [1] | [3] | [4] | [5] | CD38, CD38 (gene 952) | [7] | [9] | [10] | [11] | [12] | [13]
active: [2] 10.7 µM and 13.8 µM | [6] 5.95 µM and 46.8 µM | CD38, CD38 (gene 952) 43.9 µM | CD40, CD40 (gene 958) 26.3 µM and 30 µM | [8] 41.7 µM and 21.7 µM | [10] 11.8 µM | [11] 30 µM | [13] 55.3 µM

CCN(CC)c1ccc(C=O)cc1
not listed: [14] | [15]
inactive: all other assays above

Brc1nc2ccccc2s1
not listed: [1] | CD69, CD69 (gene 969) | [15]
inactive: all other assays above

CCN=C1C=CC(=C(c2ccc(N(CC)CC)cc2)c2ccc(N(CC)CC)cc2)c2ccccc21
active: [1] 2.54 µM and 1.43 µM | [2] 3.95 µM and 2.66 µM | [3] 1.72 µM and 1.53 µM | [4] 1.6 µM and 1.55 µM | [5] 501 nM and 519 nM | [6] 1.42 µM and 1.55 µM | CD38, CD38 (gene 952) 713 nM and 470 nM | CD40, CD40 (gene 958) 1.69 µM and 1.51 µM | [7] 762 nM and 1.25 µM | [8] 1.45 µM and 1.11 µM | [9] 1.82 µM and 1.55 µM | [10] 2.52 µM and 2.57 µM | [11] 1.47 µM and 1.15 µM | [12] 419 nM and 401 nM | [13] 1.78 µM and 2.37 µM

CCN(CC)c1ccc2c(c1)Oc1cc(N(CC)CC)ccc1C21OC(=O)c2ccccc21
active: [4] 10 µM | [10] 6.68 µM | [11] 10 µM | [12] 10 µM
not listed: [14] | [15]
inactive: all other assays above

OCC(F)(F)C(F)(F)C(F)(F)CO
not listed: CD69, CD69 (gene 969) | [14] | [15]
inactive: all other assays above

CC(C)Nc1ccc(NC(C)C)c2c1C(=O)c1ccccc1C2=O
active: [15] 3.18 µM

Cc1ccc(O)c(-n2nc3ccccc3n2)c1
active: [5] 1800 nM
not listed: CD69, CD69 (gene 969) | [14] | [15]
inactive: all other assays above

CCc1cc(Cc2cc(CC)c(N)c(CC)c2)cc(CC)c1N
active: [15] 1.7 µM

O=C(O)C(F)(F)C(F)(F)C(F)(F)OC(F)(C(F)(F)F)C(F)(F)F
not listed: CD69, CD69 (gene 969) | [14] | [15]
inactive: all other assays above

CN(C(=O)C(F)(F)C(F)(F)C(F)(F)F)[Si](C)(C)C
not listed: CD69, CD69 (gene 969) | [14] | [15]
inactive: all other assays above
